{"source": "paper PMC8384837", "about": "“Expanding the binding specificity for RNA recognition by a PUF domain”", "experiment_in_all_cases": "yeast three-hybrid, YBZ-1, SC-Leu-His + 0.5 mM 3-AT, 4 days", "settings_in_all_cases": "tags: N-Gal4 AD-HA kept; label: inside an RPR1-promoter hybrid RNA with tandem MS2 sites; ssRNA", "key": {"PUM1 PUF domain R5-RFK": {"target": "PUM1 PUF domain R5-RFK (Homo sapiens, UniProt Q14671 828-1176, C1007R;R1008F;Q1011K)", "in_short": "(§1)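 The interaction score is the logarithmic change in variant frequency from input to selection. It uses log2, with a pseudocount of 1 for absent variants, and frequencies came from PCR-amplified, Illumina-sequenced repeat regions. The libraries were Pumilio-1 PUF domains randomized at the three base-contacting residues per repeat, co-expressed with matching RNA elements in strain YBZ-1 (LexA–MS2 coat fusion, HIS3 reporter). Plating lasted four days on SC-Leu (input) or SC-Leu-His + 0.5 mM 3-AT (selection).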"}, "PUM1 PUF domain R6-IFS": {"target": "T1, PUM1 PUF domain R6-IFS (Homo sapiens, UniProt Q14671 828-1176, N1043I;Y1044F;Q1047S)", "T1 sequence": "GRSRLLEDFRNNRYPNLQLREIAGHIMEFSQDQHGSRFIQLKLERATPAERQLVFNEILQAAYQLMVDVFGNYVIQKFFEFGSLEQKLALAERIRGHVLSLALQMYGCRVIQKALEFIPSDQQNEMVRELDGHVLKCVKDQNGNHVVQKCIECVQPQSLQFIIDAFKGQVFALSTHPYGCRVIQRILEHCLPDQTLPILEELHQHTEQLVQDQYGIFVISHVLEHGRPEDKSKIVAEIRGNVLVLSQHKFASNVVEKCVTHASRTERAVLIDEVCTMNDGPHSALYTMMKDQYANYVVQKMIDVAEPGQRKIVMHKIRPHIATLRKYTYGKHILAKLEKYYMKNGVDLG", "in_short": "as §1"}, "PUM1 PUF domain R6-AWG": {"target": "T2, PUM1 PUF domain R6-AWG (Homo sapiens, UniProt Q14671 828-1176, N1043A;Y1044W;Q1047G)", "T2 sequence": "T1 sequence with I216A, F217W, S220G", "in_short": "as §1"}, "PUM1 PUF domain R6-HFR": {"target": "T3, PUM1 PUF domain R6-HFR (Homo sapiens, UniProt Q14671 828-1176, N1043H;Y1044F;Q1047R)", "T3 sequence": "T1 sequence with I216H, S220R", "in_short": "as §1"}, "PUM1 PUF domain R1-GGQ": {"target": "PUM1 PUF domain R1-GGQ (Homo sapiens, UniProt Q14671 828-1176, S863G;R864G)", "in_short": "as §1"}, "PUM1 PUF domain R1-YLR": {"target": "PUM1 PUF domain R1-YLR (Homo sapiens, UniProt Q14671 828-1176, S863Y;R864L;Q867R)", "in_short": "as §1"}, "PUM1 PUF domain R2-RKV": {"target": "PUM1 PUF domain R2-RKV (Homo sapiens, UniProt Q14671 828-1176, N899R;Y900K;Q903V)", "in_short": "as §1"}, "PUM1 PUF domain R2-LWV": {"target": "PUM1 PUF domain R2-LWV (Homo sapiens, UniProt Q14671 828-1176, N899L;Y900W;Q903V)", "in_short": "as §1"}, "PUM1 PUF domain R2-QWL": {"target": "PUM1 PUF domain R2-QWL (Homo sapiens, UniProt Q14671 828-1176, N899Q;Y900W;Q903L)", "in_short": "as §1"}, "PUM1 PUF domain R8-TWK": {"target": "PUM1 PUF domain R8-TWK (Homo sapiens, UniProt Q14671 828-1176, N1122T;Y1123W;Q1126K)", "sequence (Q14671 828-1176 N1122T/Y1123W/Q1126K)": "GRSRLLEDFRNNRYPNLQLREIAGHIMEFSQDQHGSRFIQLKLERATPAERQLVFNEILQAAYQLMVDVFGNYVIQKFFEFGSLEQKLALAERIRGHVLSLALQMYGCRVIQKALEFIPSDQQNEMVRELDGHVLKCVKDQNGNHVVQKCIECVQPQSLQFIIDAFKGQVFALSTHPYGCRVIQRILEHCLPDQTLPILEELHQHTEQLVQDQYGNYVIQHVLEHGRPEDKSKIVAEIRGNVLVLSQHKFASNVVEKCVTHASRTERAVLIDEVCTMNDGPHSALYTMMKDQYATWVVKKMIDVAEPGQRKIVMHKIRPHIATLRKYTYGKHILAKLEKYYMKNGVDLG", "in_short": "as §1"}, "PUM1 PUF domain R6-KWK": {"target": "T4, PUM1 PUF domain R6-KWK (Homo sapiens, UniProt Q14671 828-1176, N1043K;Y1044W;Q1047K)", "T4 sequence": "T1 sequence with I216K, F217W, S220K", "in_short": "as §1"}, "PUM1 PUF domain R8-LYW": {"target": "PUM1 PUF domain R8-LYW (Homo sapiens, UniProt Q14671 828-1176, N1122L;Q1126W)", "in_short": "as §1"}, "PUM1 PUF domain R8-LHR": {"target": "PUM1 PUF domain R8-LHR (Homo sapiens, UniProt Q14671 828-1176, N1122L;Y1123H;Q1126R)", "in_short": "as §1"}, "PUM1 PUF domain R5-CHM": {"target": "PUM1 PUF domain R5-CHM (Homo sapiens, UniProt Q14671 828-1176, R1008H;Q1011M)", "in_short": "as §1"}, "PUM1 PUF domain R7-RRC": {"target": "PUM1 PUF domain R7-RRC (Homo sapiens, UniProt Q14671 828-1176, S1079R;N1080R;E1083C)", "in_short": "as §1"}, "PUM1 PUF domain R3-RIG": {"target": "PUM1 PUF domain R3-RIG (Homo sapiens, UniProt Q14671 828-1176, C935R;R936I;Q939G)", "in_short": "as §1"}, "PUM1 PUF domain R3-RTC": {"target": "PUM1 PUF domain R3-RTC (Homo sapiens, UniProt Q14671 828-1176, C935R;R936T;Q939C)", "in_short": "as §1"}, "PUM1 PUF domain R8-RYD": {"target": "PUM1 PUF domain R8-RYD (Homo sapiens, UniProt Q14671 828-1176, N1122R;Q1126D)", "in_short": "as §1"}, "PUM1 PUF domain R8-DYC": {"target": "PUM1 PUF domain R8-DYC (Homo sapiens, UniProt Q14671 828-1176, N1122D;Q1126C)", "in_short": "as §1"}, "PUM1 PUF domain R3-WCL": {"target": "PUM1 PUF domain R3-WCL (Homo sapiens, UniProt Q14671 828-1176, C935W;R936C;Q939L)", "in_short": "as §1"}}, "note": "Residue numbers refer to the chain shown, from its start.", "data": [{"sequence": "GGCUAGAACUAGUGGAUCCCCCGGCGCCCGGCGGCUCGAGCCCGGGUAAGUGUUAAUAGUCUGCAUGCCGCCGGGCGCCAUGCCUGCAGGUCGACUCUAGAAAACAUG", "values": [{"measurement": "binding signal", "setting": "PUM1 PUF domain R5-RFK", "value": "5.38 log2 enrichment (interaction score)"}]}, {"sequence": "GGCUAGAACUAGUGGAUCCCCCGGCGCCCGGCGGCUCGAGCCCGGGUAAGUGAAAAUAGUCUGCAUGCCGCCGGGCGCCAUGCCUGCAGGUCGACUCUAGAAAACAUG", "values": [{"measurement": "binding signal", "setting": "PUM1 PUF domain R6-IFS", "value": "5.65 log2 enrichment (interaction score)"}, {"measurement": "binding signal", "setting": "PUM1 PUF domain R6-AWG", "value": "2.57 log2 enrichment (interaction score)"}]}, {"sequence": "GGCUAGAACUAGUGGAUCCCCCGGCGCCCGGCGGCUCGAGCCCGGGUAAGUGCAAAUAGUCUGCAUGCCGCCGGGCGCCAUGCCUGCAGGUCGACUCUAGAAAACAUG", "values": [{"measurement": "binding signal", "setting": "PUM1 PUF domain R6-HFR", "value": "2.56 log2 enrichment (interaction score)"}]}, {"sequence": "GGCUAGAACUAGUGGAUCCCCCGGCGCCCGGCGGCUCGAGCCCGGGUAAGUGUAAAUCGUCUGCAUGCCGCCGGGCGCCAUGCCUGCAGGUCGACUCUAGAAAACAUG", "values": [{"measurement": "binding signal", "setting": "PUM1 PUF domain R1-GGQ", "value": "1.77 log2 enrichment (interaction score)"}, {"measurement": "binding signal", "setting": "PUM1 PUF domain R1-YLR", "value": "3.95 log2 enrichment (interaction score)"}]}, {"sequence": "GGCUAGAACUAGUGGAUCCCCCGGCGCCCGGCGGCUCGAGCCCGGGUAAGUGUAAAGAGUCUGCAUGCCGCCGGGCGCCAUGCCUGCAGGUCGACUCUAGAAAACAUG", "values": [{"measurement": "binding signal", "setting": "PUM1 PUF domain R2-RKV", "value": "4.57 log2 enrichment (interaction score)"}]}, {"sequence": "GGCUAGAACUAGUGGAUCCCCCGGCGCCCGGCGGCUCGAGCCCGGGUAAGUGUAAAAAGUCUGCAUGCCGCCGGGCGCCAUGCCUGCAGGUCGACUCUAGAAAACAUG", "values": [{"measurement": "binding signal", "setting": "PUM1 PUF domain R2-LWV", "value": "4.15 log2 enrichment (interaction score)"}, {"measurement": "binding signal", "setting": "PUM1 PUF domain R2-QWL", "value": "5.92 log2 enrichment (interaction score)"}, {"measurement": "binding signal", "setting": "PUM1 PUF domain R2-RKV", "value": "3.51 log2 enrichment (interaction score)"}]}, {"sequence": "GGCUAGAACUAGUGGAUCCCCCGGCGCCCGGCGGCUCGAGCCCGGGUAAGUGUAAAUAGUCUGCAUGCCGCCGGGCGCCAUGCCUGCAGGUCGACUCUAGAAAACAUG", "values": [{"measurement": "binding signal", "setting": "PUM1 PUF domain R8-TWK", "value": "5.8 log2 enrichment (interaction score)"}, {"measurement": "binding signal", "setting": "PUM1 PUF domain R6-HFR", "value": "6.79 log2 enrichment (interaction score)"}, {"measurement": "binding signal", "setting": "PUM1 PUF domain R6-KWK", "value": "4.71 log2 enrichment (interaction score)"}, {"measurement": "binding signal", "setting": "PUM1 PUF domain R8-LYW", "value": "2.44 log2 enrichment (interaction score)"}, {"measurement": "binding signal", "setting": "PUM1 PUF domain R8-LHR", "value": "2.47 log2 enrichment (interaction score)"}, {"measurement": "binding signal", "setting": "PUM1 PUF domain R5-RFK", "value": "4.34 log2 enrichment (interaction score)"}, {"measurement": "binding signal", "setting": "PUM1 PUF domain R5-CHM", "value": "2.96 log2 enrichment (interaction score)"}]}, {"sequence": "GGCUAGAACUAGUGGAUCCCCCGGCGCCCGGCGGCUCGAGCCCGGGUAAGUCUAAAUAGUCUGCAUGCCGCCGGGCGCCAUGCCUGCAGGUCGACUCUAGAAAACAUG", "values": [{"measurement": "binding signal", "setting": "PUM1 PUF domain R7-RRC", "value": "4.91 log2 enrichment (interaction score)"}]}, {"sequence": "GGCUAGAACUAGUGGAUCCCCCGGCGCCCGGCGGCUCGAGCCCGGGUAAGUGUAAAUGGUCUGCAUGCCGCCGGGCGCCAUGCCUGCAGGUCGACUCUAGAAAACAUG", "values": [{"measurement": "binding signal", "setting": "PUM1 PUF domain R1-YLR", "value": "2.04 log2 enrichment (interaction score)"}]}, {"sequence": "GGCUAGAACUAGUGGAUCCCCCGGCGCCCGGCGGCUCGAGCCCGGGUAAGUGUAAAUUGUCUGCAUGCCGCCGGGCGCCAUGCCUGCAGGUCGACUCUAGAAAACAUG", "values": [{"measurement": "binding signal", "setting": "PUM1 PUF domain R1-GGQ", "value": "2.33 log2 enrichment (interaction score)"}, {"measurement": "binding signal", "setting": "PUM1 PUF domain R1-YLR", "value": "5.29 log2 enrichment (interaction score)"}]}, {"sequence": "GGCUAGAACUAGUGGAUCCCCCGGCGCCCGGCGGCUCGAGCCCGGGUAAGUGUAAUUAGUCUGCAUGCCGCCGGGCGCCAUGCCUGCAGGUCGACUCUAGAAAACAUG", "values": [{"measurement": "binding signal", "setting": "PUM1 PUF domain R3-RIG", "value": "2.45 log2 enrichment (interaction score)"}, {"measurement": "binding signal", "setting": "PUM1 PUF domain R3-RTC", "value": "3.59 log2 enrichment (interaction score)"}]}, {"sequence": "GGCUAGAACUAGUGGAUCCCCCGGCGCCCGGCGGCUCGAGCCCGGGUAAGCGUAAAUAGUCUGCAUGCCGCCGGGCGCCAUGCCUGCAGGUCGACUCUAGAAAACAUG", "values": [{"measurement": "binding signal", "setting": "PUM1 PUF domain R8-TWK", "value": "2.23 log2 enrichment (interaction score)"}, {"measurement": "binding signal", "setting": "PUM1 PUF domain R8-LYW", "value": "3.09 log2 enrichment (interaction score)"}, {"measurement": "binding signal", "setting": "PUM1 PUF domain R8-RYD", "value": "4.23 log2 enrichment (interaction score)"}, {"measurement": "binding signal", "setting": "PUM1 PUF domain R8-LHR", "value": "4.05 log2 enrichment (interaction score)"}, {"measurement": "binding signal", "setting": "PUM1 PUF domain R8-DYC", "value": "4.43 log2 enrichment (interaction score)"}]}, {"sequence": "GGCUAGAACUAGUGGAUCCCCCGGCGCCCGGCGGCUCGAGCCCGGGUAAGUGUAAGUAGUCUGCAUGCCGCCGGGCGCCAUGCCUGCAGGUCGACUCUAGAAAACAUG", "values": [{"measurement": "binding signal", "setting": "PUM1 PUF domain R3-WCL", "value": "3.36 log2 enrichment (interaction score)"}, {"measurement": "binding signal", "setting": "PUM1 PUF domain R3-RIG", "value": "3.19 log2 enrichment (interaction score)"}]}, {"sequence": "GGCUAGAACUAGUGGAUCCCCCGGCGCCCGGCGGCUCGAGCCCGGGUAAGUUUAAAUAGUCUGCAUGCCGCCGGGCGCCAUGCCUGCAGGUCGACUCUAGAAAACAUG", "values": [{"measurement": "binding signal", "setting": "PUM1 PUF domain R7-RRC", "value": "4.95 log2 enrichment (interaction score)"}]}, {"sequence": "GGCUAGAACUAGUGGAUCCCCCGGCGCCCGGCGGCUCGAGCCCGGGUAAGUGUCAAUAGUCUGCAUGCCGCCGGGCGCCAUGCCUGCAGGUCGACUCUAGAAAACAUG", "values": [{"measurement": "binding signal", "setting": "PUM1 PUF domain R5-RFK", "value": "5.3 log2 enrichment (interaction score)"}]}, {"sequence": "GGCUAGAACUAGUGGAUCCCCCGGCGCCCGGCGGCUCGAGCCCGGGUAAGGGUAAAUAGUCUGCAUGCCGCCGGGCGCCAUGCCUGCAGGUCGACUCUAGAAAACAUG", "values": [{"measurement": "binding signal", "setting": "PUM1 PUF domain R8-TWK", "value": "3.33 log2 enrichment (interaction score)"}]}]}
